Potency and affinity values are given separately. Values without a mark were called inactive. The rule behind the calls is not given here.
Experiment: toxicity toward HEK293 cells – cell-based, dry powder samples, cytotoxicity control, dose response (AID 720567)
Details: plate reader; series mostly up to 15 µM; activity change, negative = cytotoxicity: at the top concentration

| Compound | activity change, negative = cytotoxicity |
| --- | --- |
| COc1ccc(CSc2nnc(-c3ccccc3)o2)cc1 | 49.6% |
| CC(=O)N[C@H]1[C@@H](O[C@@H]2OC(C[C@@H](O)C3O[C@@H](n4ccc(=O)[nH]c4=O)[C@H](O)[C@@H]3O)[C@H](O)[C@H](O)[C@H]2NC(=O)/C=C/CCCCCCCCCCC(C)C)O[C@H](CO)[C@@H](O)[C@@H]1O (stereo partly drawn) | 67.2% [at 3.8 µM] |
| c1ccc(CSc2nnc(-c3ccccc3)o2)cc1 | 9.89% |

From PubChem BioAssay AID720567 (Broad Institute, 2013)
